A selection: hits, their analogues and other compounds. The true share with any hit is near 19%.
SARS PLpro yeast – inhibitors of SARS-CoV papain-like protease in yeast. S. cerevisiae expressing SARS-CoV PLpro, growth rescue. Potency, µM (titrated, usually from 32.9 µM), inactives show at the highest dose activity, positive = growth rescue, hits mostly activators. hit rate 0.19% among 330,000; calls by dose curve; also: potency is read from the fitted curve at half-maximal effect; 0% is about no effect; nearly all actives have a fitted effect of over 55% in size
Pf growth 96h – inhibits malaria parasite growth, 96 h. AID 504834. hit rate 6.9% among 320,000. P. falciparum luciferase reporter growth, 96 h. Potency, µM (titrated, usually from 28.7 µM), inactives show at the top dose activity change, negative = inhibition, actives largely listed as inhibitors; also: potency is read from the fitted curve at half-maximal effect; % is scaled to controls: 0 for no effect and ±100 for the full control effect
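P. falciparum expressing integrated firefly luciferase, in erythrocytes at 2% hematocrit, 0.05% parasitemia, incubated with compounds 96 h at 37 C, 5% CO2. Growth inhibition read as loss of luminescence; two-generation exposure targets delayed-death apicoplast inhibitors.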
Shiga inhibitor – blocks Shiga toxin action in Vero cells. Vero cells, Shiga toxin protein synthesis inhibition reporter. inhibition, % at 38.7 µM. hit rate 9.2% among 290,000; in the data active = inhibition mostly above about 28%, no sharp cut-off; inactive = mostly below about 43%; also: 0% is about no effect
Pf growth 48h – inhibits P. falciparum growth in the first generation, 48 h. P. falciparum luciferase growth in erythrocytes, 48 h. Potency, µM (top dose mostly 28.7 µM), for the others: at the top dose activity change, negative = inhibition, most hits filed as inhibitors. hit rate 5.9% among 310,000. AID 504832; also: potency is read from the fitted curve at half-maximal effect; % is scaled to controls: 0 for no effect and ±100 for the full control effect
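A one-generation exposure of luciferase-tagged malaria parasites in RPMI 1640/Albumax erythrocyte culture, 37 C and 5% CO2. Inhibition is inferred from decreased luminescence after adding detection reagent.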
Cycloheximide cs – counter-screen for Shiga toxin inhibitors: cycloheximide protein synthesis inhibition; hit rate 12% among 300,000; max response, %; cell reporter, cycloheximide protein synthesis inhibition counterscreen; in the data active = max response mostly above about 13%, no sharp cut-off; inactive = mostly below about 14%; also: read at 38.3 µM for the half of the compounds with a filed dose; 0% is about no effect
AMA1 RON2 block – disrupts binding of P. falciparum AMA1 to RON2. hit rate 0.2% among 360,000. AID 720542. AlphaScreen AMA1-biotinylated RON2 peptide binding. Potency, µM (series often up to 58.2 µM), for the others: at the top dose activity change, negative = inhibition, usual class: inhibitors;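 also: potency is read from the fitted curve at half-maximal effect; 0% = vehicle wells and -100% = peptide control; nearly all actives have a fitted effect of over 45% in size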
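AMA1 (3D7) with his tag at 25 nM final met compounds first, then biotinylated RON2 peptide at 25 nM; detection used donor plus acceptor beads, 10 µg/mL apiece, read by AlphaScreen after 30 min at room temperature.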
Active calls of the source: *; i = inactive; ? = inconclusive; · = no result given; [ ] = another dose, or the depositor's remark. Unless noted, calls follow the shape of the dose curve; as a rule, active = well fitted curve in the direction sought with a large enough effect; inconclusive = small, poorly fitted or top-dose-only effect, or another doubt; inactive = no such curve, though single readings can be large; an effect the other way counts as inactive or inconclusive.

SMILES	SARS PLpro yeast	Pf growth 96h	Shiga inhibitor	Pf growth 48h	Cycloheximide cs	AMA1 RON2 block
COc1ccccc1CN(C)C[C@@H]1OCc2cnnn2CCCC(=O)N([C@@H](C)CO)C[C@H]1C	·	·	·	·	·	8%
CC(=O)c1ccc(NC(=O)Cc2ccsc2)cc1	0%	206%	69*	73%	30*	2%
CCN(c1cccc(C)c1)C(C(=O)Nc1ccc(OC)cc1)c1cc2c(cc1[N+](=O)[O-])OCO2 (stereo not drawn)	-6%	?	22	-5%	11*	-25%
COc1ccc(-c2nnc(SCC(=O)NC3CCCC3)n2C)cc1	1%	?	-10	46%	7	0%
CCOC(=O)C1=C(COC(=O)c2ccc(Cl)nc2)NC(=O)NC1C (stereo not drawn)	·	·	·	·	·	6%
O=C1/C(=C/C=C/c2ccccc2)Oc2c1ccc(O)c2CN1CCN(CCO)CC1	2%	?	20	?	10	-4%
COc1ccc(-c2nnc(Nc3ccc(OC)c(C(=O)N4CCCCC4)c3)c3ccccc23)cc1	14%	?	-13	5.2µM*	0	-21%
O=C(O)c1cccc(S(=O)(=O)N2CCC(n3nnc4cc(C(F)(F)F)ccc43)CC2)c1	0%	-14%	-10	-4%	-5	8%
CN1CCN(c2c(F)cc3c(=O)c(C(=O)O)cn(CCF)c3c2F)CC1	3%	-4%	14	0%	12	·
COc1cccc(/C=C2\SC(=O)N(CC(=O)NC3C=CS(=O)(=O)C3)C2=O)c1 (stereo not drawn)	0%	12µM*	8	?	11	-3%
Cc1cccc(N2CCN(C(=O)C3CCN(c4ncnc5c4nc4n5CCCCC4)CC3)CC2C)c1 (stereo not drawn)	-54%	12µM*	-13	0%	0	-8%
C/C(=N\NC(=O)Cc1cccn1C)c1cccc2ccccc12	0%	-28%	3	·	-5	-11%
CCCc1nc2c(sc3nc4c(cc32)COC(C)(C)C4)c(=O)o1	0%	?	13	?	-1	-1%
Cc1ccc(Nc2nc(Nc3ccc(C)cc3)nc(SC3=NCCS3)n2)cc1	28%	13µM*	48	·	10	-3%
O=C(COc1ccc(F)cc1Cl)Nc1cc(S(=O)(=O)N2CCOCC2)ccc1N1CCCCC1	-1%	2.1µM*	-6	4.1µM*	-2	-21%
CCCSc1ccc(C(=O)Nc2ccc(F)cc2F)cn1	1%	32%	30	28%	30*	23%
Cc1c(C)c2ccc(OCC(=O)Nc3nccs3)cc2oc1=O	4%	236%	78*	221%	45*	?
Cc1ccc(Sc2nc(-c3ccccc3)nnc2C(F)(F)F)cc1	1%	0%	-9	13µM*	-3	10%
O=C(O)C1CC(=O)N(CCOc2ccccc2)C1 (stereo not drawn)	2%	?	-6	-9%	-3	-21%
CC(C)(C)C(=O)Nc1ccc(NC(=O)C(C)(C)C)cc1	1%	61%	17	4%	4	0%
CCn1c(SCC(=O)N(C(C)C)C(C)C)nnc1-c1cc2ccccc2cc1O	-2%	84%	-14	1.9µM*	5	-14%
COc1ccc(OC)c(S(=O)(=O)NCCCN2CCCC2=O)c1	-2%	-27%	-5	19%	-1	-7%
Cn1c(SCC(=O)c2ccc(-c3ccccc3)cc2)nnc1-c1ccco1	-11%	-8%	29*	-12%	28*	-2%
COc1ccc(CN2CCCC(CO)(Cc3ccc(F)cc3)C2)cc1C (stereo not drawn)	-3%	?	-16	15µM*	6	0%
COc1cc(/C=N/NC(=O)c2ccncc2)ccc1O	0%	?	10	17%	2	11%
SMILES	SARS PLpro yeast	Pf growth 96h	Shiga inhibitor	Pf growth 48h	Cycloheximide cs	AMA1 RON2 block
O=C(N1CCOCC1)N1CCC(n2nnc3cc(F)ccc32)CC1	0%	10µM*	-9	-14%	2	3%
CCc1nc(SCC(=O)Nc2cccc(C(F)(F)F)c2)c2c(=O)n(C)c(=O)n(C)c2n1	0%	?	-9	9.3µM*	-3	-8%
Nc1[nH]c(C(=O)c2ccccc2)c(-c2ccc(C(F)(F)F)cc2)c1C(=O)NCc1ccc(Cl)cc1Cl	·	·	·	·	·	2%
CCCCCC/C(C=O)=C\c1ccccc1	-6%	42%	·	39%	·	15%
O=C(OCc1nc2ccccc2s1)c1cccc(S(=O)(=O)N2CCOCC2)c1	3%	76%	108*	114%	37*	-5%
COc1ccc(Cc2nc(-c3ccc(Br)cc3)no2)cc1	-1%	21%	31*	38%	29*	65%
COc1ccc2oc(=O)c(C(=O)Nc3ccccc3-c3ccccc3)cc2c1	1%	·	2	16%	-3	8%
O=C(Nc1ccc(NC(=O)c2sc3ccccc3c2Cl)cc1)c1ccco1	3%	25%	-11	-18%	-6	-5%
Cn1c(C(=O)N2CCCCCC2)cc2c(=O)n(C)c3ccccc3c21	-3%	120%	35	·	20*	-16%
CCc1ccc2oc(-c3cccc(NC(=O)c4cccnc4)c3)nc2c1	-16%	-23%	66*	-48%	34*	-2%
CC(=O)c1ccc(OCc2cc(C(=O)N(C)C(C)c3ccon3)no2)cc1 (stereo not drawn)	·	·	·	·	·	-2%
COc1ccc(OCC(=O)Nc2ccc(C)c(S(=O)(=O)N(C)C)c2)cc1	-1%	-21%	16	-10%	4	0%
CC(C)c1c(C(=O)N/N=C/c2ccc(C(F)(F)F)cc2)nnn1-c1nonc1N	5%	?	0	?	5	7%
CCOC(=O)N1CCN(C(=O)c2cn(CC)c3ccc(S(=O)(=O)N4CCC(C)CC4)cc3c2=O)CC1	-1%	?	-3	9%	-2	37%
Fc1cccc(Nc2nc(-c3ccncc3)nc3ccccc23)c1	21%	4.1µM*	-14	9.3µM*	0	·
COc1ccc(NC(=O)c2cc3ccccc3o/c2=N\NS(=O)(=O)c2ccc(C)cc2)cc1	-2%	?	100*	135%	48*	3%
O=C(NCCc1ccc(Cl)cc1)c1ccc2c(c1)OCCO2	1%	4%	·	104%	42*	8%
CC1(Cc2ccc(OC(F)(F)F)cc2)C(=O)Nc2ccc(S(=O)(=O)NC3CCCCC3)cc21 (stereo not drawn)	·	·	·	·	·	6%
COc1ccc(C(=O)N[C@H](C(=O)NCCCn2nc(C)cc2C)C(C)C)cc1	2%	·	·	·	·	-1%[11.6 µM]
CCOC(=O)[C@]12CCCC=C1N(CCC1=CCCCC1)C(=O)[C@H](CC(=O)NCc1ccccc1)C2	·	·	·	·	·	-14%
CC[C@H](C)[C@H](NC(=O)[C@H](CO)NC(=O)[C@H](CC(N)=O)NC(=O)[C@H](CC(C)C)NC(=O)[C@H](Cc1ccc(O)cc1)NC(=O)[C@H](CCCCN)NC(=O)[C@H](CCCCN)NC(=O)[C@@H](NC(=O)[C@H](C)NC(=O)[C@H](CCSC)NC(=O)[C@H](CCC(N)=O)NC(=O)[C@H](CCCCN)NC(=O)[C@H](CCCNC(=N)N)NC(=O)[C@H](CC(C)C)NC(=O)[C@H](CCCNC(=N)N)NC(=O)[C@@H](NC(=O)[C@H](Cc1ccc(O)cc1)NC(=O)[C@H](CC(N)=O)NC(=O)[C@H](CC(=O)O)NC(=O)[C@@H](NC(=O)[C@H](Cc1ccccc1)NC(=O)[C@@H](NC(=O)[C@H](C)NC(=O)[C@H](CC(=O)O)NC(=O)[C@H](CO)NC(=O)[C@@H](N)Cc1cnc[nH]1)C(C)C)[C@@H](C)O)[C@@H](C)O)C(C)C)C(=O)N[C@@H](CC(C)C)C(=O)N[C@@H](CC(N)=O)C(N)=O	·	·	-1	·	-5	·
Cc1cccc2c1N(C(=O)c1ccco1)C(C)(C)c1ssc(=S)c1-2	0%	5.2µM*	-6	?	-2	-10%
COc1ccccc1CCNC(=O)Cc1cccs1	-1%	-9%	24	15%	8	13%
C/C(=N/O)c1ccc(Oc2cnccn2)cc1	1%	0%	32	43%	10	9%
CCS(=O)(=O)N1Cc2ccccc2CC1C(=O)Nc1nc(C)cs1 (stereo not drawn)	-2%	306%	85*	i	43*	-9%
COc1ccc(-c2csc(NC(=O)c3cccc(S(=O)(=O)N4CCN(C)CC4)c3)n2)cc1	-2%	12µM*	10	?	7	-24%
COCCN(CC(=O)NC1CCCCC1)C(=O)CCCC(=O)Nc1ccccn1	15%	?	22	-1%	-3	5%
